In PubChem BioAssay (NCI):
Compounds without any hit were thinned out: in the full panel of roughly 79,000, 15% have a hit. Values without a mark were called inactive. Calls of active or inactive are those of the source. No stated cut-off is given here; in the data, active means growth inhibition above about 70%; inactive means the rest.

Assays:
[1] = NCI Yeast Anticancer Drug Screen. Data for the rad52 strain (AID 147);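 further: 0% = growth of vehicle-treated control cultures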; settings: S. cerevisiae rad52 mutant growth inhibition, hits give high values
Outline: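 Yeast strain carrying a DNA damage repair alteration was exposed to test compounds. Growth inhibition was measured relative to vehicle-treated controls.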

[2] = NCI Yeast Anticancer Drug Screen. Data for the wt1 strain (AID 149);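 further: 0% = growth of vehicle-treated wt1 cultures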; settings: S. cerevisiae wt1 strain (SPY 50644) growth inhibition, hits give high values
Outline: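 Vehicle-normalised growth inhibition; strain wt1; compound exposure.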

[3] = NCI Yeast Anticancer Drug Screen. Data for the rad50EPP+ strain (AID 151);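 further: 0% = growth of vehicle-treated control cultures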; settings: S. cerevisiae rad50 mutant strain, hits give high values
Outline: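 Yeast strain carrying rad50 alteration (rad50EPP+) exposed to compounds; growth inhibition measured relative to vehicle-treated controls.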

[4] = NCI Yeast Anticancer Drug Screen. Data for the mgt1 strain (AID 153); settings: S. cerevisiae mgt1 mutant growth inhibition, hits give high values
Outline: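 Yeast mgt1 strain (DNA repair/cell-cycle alteration panel) exposed to compounds; growth inhibition measured relative to vehicle-treated controls.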

[5] = NCI Yeast Anticancer Drug Screen. Data for the rad50 strain (AID 155);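 further: 0% = growth of vehicle-only cultures of the same strain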; settings: S. cerevisiae rad50 strain growth inhibition, hits give high values
Outline: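 A DNA repair-deficient yeast mutant serves as the test organism; compound-induced growth inhibition is calculated against vehicle-treated cells.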

[6] = NCI Yeast Anticancer Drug Screen. Data for the mec2-1 strain (AID 157); settings: S. cerevisiae mec2-1 strain, hits give high values
Outline: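 mec2-1 yeast strain, carrying an alteration in DNA damage repair or cell cycle control, was exposed to compounds; growth inhibition was measured relative to vehicle-treated controls.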

[7] = NCI Yeast Anticancer Drug Screen. Data for the rad14 strain (AID 159);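 further: 0% = growth of vehicle-treated control cultures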; settings: S. cerevisiae rad14 strain growth inhibition, hits give high values
Outline: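 Vehicle-treated cultures served as the baseline for growth inhibition of a DNA repair-mutant yeast strain exposed to each compound.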

[8] = NCI Yeast Anticancer Drug Screen. Data for the sgs1 mgt1 strain (AID 161);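 further: 0% = growth of cultures given vehicle only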; settings: S. cerevisiae sgs1 mgt1 strain, hits give high values
Outline: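 Compounds are added to genetically altered yeast, and growth is compared with cultures given vehicle alone to give percent inhibition.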

[9] = NCI Yeast Anticancer Drug Screen. Data for the CLN2oe strain (AID 163);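 further: 0% = growth of vehicle-only control cultures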; settings: S. cerevisiae CLN2oe strain, hits give high values
Outline: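 Yeast cells carrying a defined cell-cycle control alteration were exposed to test compounds. Growth inhibition was scored against vehicle-treated control cultures.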

[10] = NCI Yeast Anticancer Drug Screen. Data for the cln2 rad14 strain (AID 165);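 further: 0% = growth equal to vehicle treated cultures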; settings: S. cerevisiae cln2 rad14 strain, hits give high values
Outline: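 Yeast carrying cln2 and rad14 alterations (cell cycle control and DNA damage repair) were exposed to compounds. Growth inhibition was measured against vehicle-treated controls.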

[11] = NCI Yeast Anticancer Drug Screen. Data for the bub3 strain (AID 167); settings: S. cerevisiae bub3 mutant strain, hits give high values
Outline: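 Inhibition values come from growth of compound-treated mutant yeast normalised to vehicle-treated controls.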

[12] = NCI Yeast Anticancer Drug Screen. Data for the wt2 strain (AID 169);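 further: 0% = growth of vehicle-treated yeast cultures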; settings: S. cerevisiae wt2 strain growth inhibition, hits give high values
Outline: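 Yeast cells were exposed to test compounds, and growth inhibition was measured relative to vehicle-treated controls.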

[13] = NCI Yeast Anticancer Drug Screen. Data for the mlh1 strain (AID 171);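 further: 0% = growth of vehicle-treated control cultures of the same strain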; settings: S. cerevisiae mlh1 strain growth inhibition, hits give high values
Outline: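 Yeast carrying a defined genetic alteration in DNA damage repair or cell cycle control were exposed to test compounds. Growth inhibition was measured relative to vehicle-treated controls.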

[14] = NCI Yeast Anticancer Drug Screen. Data for the sgs1 strain (AID 173);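 further: 0% = growth of vehicle-only control cultures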; settings: S. cerevisiae sgs1 mutant, hits give high values
Outline: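 Yeast mutant strains carrying defined defects in DNA damage repair or cell cycle control were exposed to test compounds. Growth inhibition was scored against vehicle-treated controls.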

[15] = NCI Yeast Anticancer Drug Screen. Data for the mlh1 rad18 strain (AID 175); settings: S. cerevisiae mlh1 rad18 strain growth inhibition, hits give high values
Outline: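 Growth inhibition of the yeast strain was measured after compound exposure and expressed relative to vehicle-treated controls. The strain carries defined defects in DNA damage repair.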

[16] = NCI Yeast Anticancer Drug Screen. Data for the rad18 strain (AID 177); settings: S. cerevisiae rad18 mutant growth inhibition, hits give high values
Outline: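 Yeast carrying a defined DNA damage repair alteration were exposed to compounds. Growth inhibition was expressed relative to vehicle-treated controls.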

[17] = at 5.0 µM (retest, dose inferred, filed as 0.5)
[18] = at 50.0 µM (retest, dose inferred, filed as 5.0)

Q: What does the source list for CC(C)(Br)C(=O)/C=C/c1ccccc1?
A: growth inhibition ([1]; at 1.2 µM): 8%; growth inhibition ([1]; at 3.7 µM): 21%; growth inhibition ([1]; at 11.0 µM): 47%; growth inhibition ([1]; at 33.0 µM): 73% (active); growth inhibition ([1]; at 100.0 µM): 91% (active); growth inhibition ([2]; at 1.2 µM): 3%; growth inhibition ([2]; at 3.7 µM): 9%; growth inhibition ([2]; at 11.0 µM): 9%; growth inhibition ([2]; at 33.0 µM): 10%; growth inhibition ([2]; at 100.0 µM): 17%; growth inhibition ([3]; at 1.2 µM): 21%; growth inhibition ([3]; at 3.7 µM): 51%; growth inhibition ([3]; at 11.0 µM): 76% (active); growth inhibition ([3]; at 33.0 µM): 88% (active); growth inhibition ([3]; at 100.0 µM): 95% (active); growth inhibition ([4]; at 1.2 µM): -2%; growth inhibition ([4]; at 3.7 µM): -1%; growth inhibition ([4]; at 11.0 µM): 4%; growth inhibition ([4]; at 33.0 µM): 7%; growth inhibition ([4]; at 100.0 µM): 15%; growth inhibition ([5]; at 1.2 µM): 6%; growth inhibition ([5]; at 3.7 µM): 11%; growth inhibition [5, 17]: 15%; growth inhibition ([5]; at 11.0 µM): 26%; growth inhibition ([5]; at 33.0 µM): 34%; growth inhibition [5, 18]: 93% (active); growth inhibition ([5]; at 50.0 µM): 88.3% (active); growth inhibition ([5]; at 100.0 µM): 60%; growth inhibition ([6]; at 1.2 µM): 5%; growth inhibition ([6]; at 3.7 µM): 7%; growth inhibition [6, 17]: -14%; growth inhibition ([6]; at 11.0 µM): 17%; growth inhibition ([6]; at 33.0 µM): 28%; growth inhibition [6, 18]: 89% (active); growth inhibition ([6]; at 50.0 µM): 95.7% (active); growth inhibition ([6]; at 100.0 µM): 48%; growth inhibition ([7]; at 1.2 µM): 6%; growth inhibition ([7]; at 3.7 µM): 14%; growth inhibition ([7]; at 11.0 µM): 27%; growth inhibition ([7]; at 33.0 µM): 59%; growth inhibition ([7]; at 100.0 µM): 97% (active); growth inhibition [8, 17]: 68%; growth inhibition [8, 18]: 92% (active); growth inhibition ([8]; at 50.0 µM): 91.3% (active); growth inhibition ([9]; at 1.2 µM): -4%; growth inhibition ([9]; at 3.7 µM): -3%; growth inhibition ([9]; at 11.0 µM): -5%; growth inhibition ([9]; at 33.0 µM): 4%; growth inhibition ([9]; at 100.0 µM): 19%; growth inhibition [10, 17]: 3%; growth inhibition [10, 18]: 87% (active); growth inhibition ([10]; at 50.0 µM): 97.2% (active); growth inhibition ([11]; at 1.2 µM): -3%; growth inhibition ([11]; at 3.7 µM): -7%; growth inhibition [11, 17]: -16%; growth inhibition ([11]; at 11.0 µM): -7%; growth inhibition ([11]; at 33.0 µM): -2%; growth inhibition [11, 18]: 63%; growth inhibition ([11]; at 50.0 µM): 22.1%; growth inhibition ([11]; at 100.0 µM): 7%; growth inhibition ([12]; at 1.2 µM): 0%; growth inhibition ([12]; at 3.7 µM): 3%; growth inhibition ([12]; at 11.0 µM): 6%; growth inhibition ([12]; at 33.0 µM): 10%; growth inhibition ([12]; at 100.0 µM): 18%; growth inhibition ([13]; at 1.2 µM): 0%; growth inhibition ([13]; at 3.7 µM): 4%; growth inhibition ([13]; at 11.0 µM): 10%; growth inhibition ([13]; at 33.0 µM): 15%; growth inhibition ([13]; at 100.0 µM): 27%; growth inhibition ([14]; at 1.2 µM): 24%; growth inhibition ([14]; at 3.7 µM): 50%; growth inhibition ([14]; at 11.0 µM): 66%; growth inhibition ([14]; at 33.0 µM): 70% (active); growth inhibition ([14]; at 100.0 µM): 80% (active); growth inhibition [15, 17]: 74% (active); growth inhibition [15, 18]: 95% (active); growth inhibition ([15]; at 50.0 µM): 71.9% (active); growth inhibition ([16]; at 1.2 µM): 94% (active); growth inhibition ([16]; at 3.7 µM): 95% (active); growth inhibition ([16]; at 11.0 µM): 96% (active); growth inhibition ([16]; at 33.0 µM): 96% (active); growth inhibition ([16]; at 100.0 µM): 97% (active)
